Screening data deposited in PubChem BioAssay by several laboratories.
Most compounds without a hit are left out; they make up all but 1.6% or so of the library.
ATG4B inhibitor = ATG4B (human) cysteine protease inhibition. inhibition, % at 8.33 µM. AID 504462. actives 0.51% (n = 340,000). ATG4B cleavage of LC3-PLA2, NBD-HPC fluorescence, 1 h; in the data active = inhibition above about 40%
GRK2 inh = blocks RNA aptamer binding to human GRK2; P25098; inhibition of aptamer binding, % at 10 µM; bead flow cytometry, FAM-aptamer displacement from GRK2; actives 0.59% (n = 330,000);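 active = inhibition of aptamer binding above 40%, roughly 3 SD of noise, on plates passing a quality check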;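 note: median bead fluorescence of bound FAM aptamer so fluorescent compounds give negative values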
Target sequence (P25098 whole entry, looked up): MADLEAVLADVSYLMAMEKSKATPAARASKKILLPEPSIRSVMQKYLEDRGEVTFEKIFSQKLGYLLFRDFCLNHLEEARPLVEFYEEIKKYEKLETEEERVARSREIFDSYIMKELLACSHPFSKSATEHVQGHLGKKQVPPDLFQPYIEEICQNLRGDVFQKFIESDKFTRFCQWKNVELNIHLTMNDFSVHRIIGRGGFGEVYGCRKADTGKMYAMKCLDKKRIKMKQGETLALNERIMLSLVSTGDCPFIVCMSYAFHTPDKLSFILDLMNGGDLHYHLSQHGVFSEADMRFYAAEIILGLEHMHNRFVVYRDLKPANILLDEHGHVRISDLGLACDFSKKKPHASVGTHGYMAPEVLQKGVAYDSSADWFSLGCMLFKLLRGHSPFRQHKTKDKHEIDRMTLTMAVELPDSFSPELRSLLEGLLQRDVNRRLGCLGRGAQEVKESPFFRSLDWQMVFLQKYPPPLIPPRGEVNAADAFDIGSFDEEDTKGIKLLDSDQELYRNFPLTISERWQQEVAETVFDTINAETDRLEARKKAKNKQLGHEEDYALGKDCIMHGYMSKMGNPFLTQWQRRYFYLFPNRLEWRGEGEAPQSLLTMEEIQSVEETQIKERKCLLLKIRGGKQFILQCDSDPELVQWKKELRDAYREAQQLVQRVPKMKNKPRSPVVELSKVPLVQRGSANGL
CR mimetic SO = lowers age-related superoxide in aged yeast cells; S. cerevisiae aged cells, superoxide DHE fluorescence; active compounds read low; superoxide response (% of plate mean), % at 10 µM; actives 0.18% (n = 330,000); AID 2690;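 active = superoxide response under a set limit, about three screen SD below normal, cut at about 65% in these data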;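 note: yeast aged for seven days with compound at 30 °C before DHE staining; 100% = average MFI of all compound-treated wells on the plate with controls excluded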
Efflux pump mplx = blocks antifungal efflux pumps in multiplex yeast assay. AID 485275. actives 0.44% (n = 330,000). inhibition, % at 10 µM. S. cerevisiae Candida pump triplex, Nile Red efflux;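 active = plate passing quality check with inhibition over a set limit, or well fluorescence over plate mean plus 4 SD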;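 note: Nile Red retained in pooled yeast measured as flow cytometry median fluorescence; 0% = buffer negative control and 100% = Enniatin B positive control; higher means more Nile Red kept so more efflux inhibition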
ATG4B confirm = confirmation of human ATG4B inhibitors | actives 92% (n = 320) | AID 504757 | inhibition, % at 8.33 µM | ATG4B protease fluorescent substrate cleavage assay | shares compounds with ATG4B inhibitor; in the data active = inhibition above about 39%
PLA2 ctr = inhibits human PLA2, flagging false ATG4B inhibitors | AID 588402 | purified PLA2, NBD-C6-HPC fluorescence, 45 min | actives 66% (n = 1,600) | inhibition, % at 8.33 µM | shares compounds with ATG4B inhibitor; in the data active = inhibition above about 50%
The depositor's hits bear a star; i = inactive; / = no result shown.

SMILES	ATG4B inhibitor	GRK2 inh	CR mimetic SO	Efflux pump mplx	PLA2 ctr	others
CC(=O)Nc1cccc(NC(=O)CSc2ccc(-c3ccccn3)nn2)c1	3	0	115	0	/
CS(=O)(=O)N(Cc1ccc(C(=O)N2CCc3ccccc3C2)cc1)c1ccccc1	20	0	103	0	/
COC(=O)c1ccc(Cn2nnc3c(=O)[nH]c(C4CCN(S(=O)(=O)c5ccc(F)cc5)CC4)nc32)cc1	-22	3	109	0	/
COc1cccc(C(=O)Nc2cc(OC)ccc2NC(=O)c2ccco2)c1	9	1	109	0	/
Cc1ccc(-n2c(Cc3cccn3C)nnc2SCC(=O)N2CCc3ccccc32)cc1	52*	3	118	0	48
C/C=C(\C)C(=O)Nc1cccc(C2=NOC3(C2)C[C@@H](C(N)=O)N(C(=O)c2ccccc2C(=O)c2ccccc2)C3)c1 (some centres not stated)	-10	5	95	0	/
CCSc1ncc(Cl)c(C(=O)Nc2ccccc2OC)n1	-5	6	100	0	/
Cc1ccc(NC(=O)c2cc3ccccc3oc2=N)cc1	3	0	105	0	/
O=c1nc(/C=C/c2ccccc2C(F)(F)F)cc(C(F)(F)F)[nH]1	45*	0	112	0	59*
O=C1NC(=Nc2ccccc2)S/C1=C\c1cccn1-c1ccccc1	68*	1	108	0	59*
CCOC(=O)c1cn(-c2ccc(F)c(F)c2F)c2c(F)c(F)c(F)cc2c1=O	0	2	113	0	/
CS(=O)(=O)C1=NSC2=NC(=O)/C(=C\c3ccc(OS(=O)(=O)c4ccccc4)cc3)C(=N)N21	16	1	115	0	/
Cc1ccc(-c2nc(Nc3cccc(C)c3)sc2CC(=O)O)cc1	-19	4	95	0	/
Cc1cccc(NC(=S)NCCSc2ccc(Cl)cc2)c1	51*	3	90	0	64*
CCc1ccc(-n2cccc2/C=C2/C(=N)N3C(=NC2=O)SN=C3S(C)(=O)=O)cc1	45*	0	101	0	33	ATG4B confirm=68*
O=C(NCCc1nc(-c2ccccc2)no1)c1ccco1	-9	2	101	0	/
Clc1ccc(-c2cn(-c3ccccc3)c3[n+]2CCS3)cc1	3	0	105	0	/
COc1ccc(/C=C2\CCC(C3CCCC3)C2=O)cc1Cn1cccn1 (configuration not stated)	68*	1	97	0	65*
COc1ccc(C2CC(O)(c3ccccc3)Oc3c(C)ccc(C)c32)cc1 (configuration not stated)	56*	0	88	1	65*
CN1CCN(CCCOc2ccc(-c3ccccc3)cc2)CC1	2	0	98	0	/
CC1CCc2sc(C(=O)N3CCC(C(N)=O)CC3)cc2C1 (configuration not stated)	43*	2	114	0	33	ATG4B confirm=66*
Cc1ccc(-n2cccc2/C=C2\C(=N)N3N=C(c4ccco4)SC3=NC2=O)cc1	78*	3	89	0	62*
O=C(CCCn1c(=S)[nH]c2cc3c(cc2c1=O)OCO3)N1CCN(c2ccc(Cl)cc2)CC1	53*	0	84	0	57*
Cc1c(Cl)c([N+](=O)[O-])nn1CCCC(=O)Nc1ccc(Cl)cc1Cl	67*	0	105	0	54*
COc1ccc(NC(=S)/N=C(\N)Nc2nc(C)c3ccc(C)cc3n2)cc1	-14	1	95	0	/
SMILES	ATG4B inhibitor	GRK2 inh	CR mimetic SO	Efflux pump mplx	PLA2 ctr	others
FC(F)(F)c1cccc(CNC(=S)Nc2ccccc2)c1	49*	0	100	0	61*
COc1cc(C(=O)NC(C)c2cc(C)ccc2C)ccc1OCC(=O)N1CCOCC1 (configuration not stated)	-6	3	90	0	/
Cc1cc(NC(=O)c2c(Br)c(C)nn2C)no1	-7	0	90	0	/
CN(C)C1=NC[C@H](Cc2ccccc2)N1CCc1cccc(F)c1	-13	0	102	0	/
COc1cc2c(cc1OC)C(C)N(C(=O)c1cc3ccccc3o1)CC2 (configuration not stated)	-6	0	107	0	/
N#Cc1cnn(-c2nc(SCc3ccccc3)nc3sc4c(c23)CCCC4)c1N	43*	0	103	0	59*
COc1ccc2c3c(cccc13)C(=O)N(O)C2=O	12	4	83	0	/
COc1ccc(NC(=O)CSc2nc3[nH]ncc3c(=O)[nH]2)c(OC)c1	-13	4	94	0	/
CNC(=O)COC(=O)/C=C/c1cccc(F)c1	-4	7	96	0	/
Cc1ccc(NC(=O)C(=O)NCc2ccncc2)cc1	1	4	106	0	/
Cc1ccc2cc3cc(C(=O)N4CC(C)CC(C)C4)oc3nc2c1 (configuration not stated)	45*	4	114	0	57*
Oc1c(Br)cc(Br)cc1/C=N/n1c(-c2ccccc2)n[nH]c1=S	42*	3	97	0	9	ATG4B confirm=45*
Cc1ccc(S(=O)(=O)C2C(=O)N(C)C3(C)CC2c2ccccc2O3)cc1 (configuration not stated)	66*	1	143	0	74*
COc1ccc(CN2C(=O)c3ccccc3C(/C=N\OCc3ccc(F)cc3)C2=O)cc1 (configuration not stated)	60*	4	106	0	75*
Cc1c(Cl)cccc1NC(=O)COC(=O)CCc1nc2ccccc2n1-c1ccccc1	50*	0	109	0	53*
CC(=O)Nc1ccc(NC(=O)C(C)OC(=O)CCCN2C(=O)c3cccc4cccc(c34)C2=O)cc1 (configuration not stated)	5	1	94	0	/
O=C(NCc1cccc(Cl)c1)c1ccc(CS(=O)Cc2ccc(Cl)cc2)o1 (configuration not stated)	60*	5	107	0	63*
CC(=O)Nc1ccc(NC(=S)NC(=O)/C=C/c2ccco2)cc1	2	2	110	0	/
O=c1oc2ccccc2cc1-c1csc(NN=C2CCCCC2)n1	41*	2	90	0	66*
Cc1cccc(C(=O)OCC(=O)c2c(C)[nH]c3ccccc23)c1O	-7	5	115	0	/
COc1ccc(CN2CNc3c(c(=O)n(C)c(=O)n3C)C2)cc1	8	5	96	1	/
COc1ccc2cc3cc(C(=O)N4CC(C)CC(C)C4)oc3nc2c1 (configuration not stated)	49*	3	101	0	54*
C#CCOCCOCCOCCNc1nc(N2CCN(C(=O)CCCCCCCCCCNC(=O)[C@H]([C@@H](C)CC)n3cc(CCCCN=C(N)N)nn3)CC2)nc(N2CCN(C(=O)CCCCCCCCCCNC(=O)[C@H](CCCCN)n3cc(C)nn3)CC2)n1	57*	0	106	1	28	ATG4B confirm=28
O=C(COc1ccccc1Cl)N1CCN(c2ccccn2)CC1	92*	0	104	0	-5
CNc1ccccc1C(=O)OCC(=O)c1ccccc1	33	/	/	/	/
Cn1cc(Br)c(C(=O)NNC(=O)Cc2ccc(Cl)cc2)n1	-4	0	89	0	/
CCOC(=O)c1cc(-c2c(Cl)cccc2Cl)no1	50*	1	99	0	47
CCc1nc(N2CCCCC2C)c2oc3ccccc3c2n1 (configuration not stated)	45*	3	101	0	56*
CC(C)Oc1ccc(C(CC(=O)NCc2ccco2)c2ccccc2)cc1 (configuration not stated)	44*	0	94	0	46	ATG4B confirm=65*
O=C(CC1Sc2ccccc2NC1=O)Nc1cccnc1 (configuration not stated)	-9	0	78	0	/
